A selection: hits, their analogues and other compounds. The true share with any hit is near 3.3%.
ALOX15 inhib – qHTS Assay for Inhibitors of 15-hLO (15-human lipoxygenase). Polyunsaturated fatty acid lipoxygenase ALOX15 (Homo sapiens), P16050. purified 15hLO-1, xylenol orange hydroperoxide absorbance. Potency, µM (top dose mostly 57.1 µM), inactives show top-dose activity change, negative = inhibition, usual class: inhibitors. actives 1.4% (n = 74,000). AID 887, 2007; further: potency means the concentration at half of the fitted maximal effect; on the % scale 0 is the no-effect control and ±100 the full control effect; nearly all actives have a fitted effect of over 55% in size
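Hydroperoxide formed from arachidonic acid (50 uM) by purified human 15hLO-1 (40 nM) oxidizes ferrous iron, and the ferric-xylenol orange complex is read at 573 versus 405 nm. Compounds were preincubated 15 min; reaction ran 6 min at room temperature.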
DNA Pol III inh – qHTS Assay for Inhibitors of DNA Polymerase III Holoenzyme System. reconstituted DNA polymerase III holoenzyme replication, biochemical. Potency, µM (titrated, usually from 57.1 µM), for the others: top-dose activity change, negative = inhibition. actives 0.25% (n = 71,000); further: potency means the concentration at half of the fitted maximal effect; on the % scale 0 is the no-effect control and ±100 the full control effect
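Reconstituted *E. coli* holoenzyme (0.35 nM Pol III, 1 nM beta, 154 nM SSB, 2 nM primase) was preincubated with compound for 15 min at RT. Synthesis on 1.4 nM ssM13Gori ran 35 min, then was stopped with PicoGreen/EDTA and read as dsDNA fluorescence.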
Hsp90 Hop PPI – qHTS Assay for Disrupters of an Hsp90 Co-Chaperone Interaction. Hsp90 C-terminal peptide / TPR2A (Hop) interaction, human. AlphaScreen TPR2A-His6 binding biotin-Hsp90 C-terminal peptide. Potency, µM (series often up to 57 µM), for inactives: at the highest dose activity change, negative = inhibition. actives 0.44% (n = 71,000); active means well fitted curve in either direction with a large enough effect; inconclusive means small, poorly fitted or top-dose-only effect, or another doubt; further: potency means the concentration at half of the fitted maximal effect; on the % scale 0 is the no-effect control and ±100 the full control effect
TsaE inh – qHTS Assay for Inhibitors of YjeE; purified YjeE enzyme, qHTS inhibition assay; Potency, µM; actives 0.05% (n = 71,000); AID 605, 2007
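Purified YjeE (10 uM) with BODIPY Texas Red-labeled ADP probe (2 uM); compounds pin-transferred, 15 min at room temperature. Binding inhibition read as decreased fluorescence polarization; ADP titration as control.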
Tau filament bind – qHTS Assay for Tau Filament Binding; Microtubule-associated protein tau (Homo sapiens), P10636; recombinant tau filaments, thioflavin S fluorescence, 15 h; filaments grown with octadecylsulfate alongside compound; Potency, µM (titrated, usually from 57.1 µM), for the others: at the highest dose activity change, negative = inhibition; actives 2% (n = 71,000);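 further: potency means the concentration at half of the fitted maximal effect; on the % scale 0 is the no-effect control and ±100 the full control effect; actives lower thioflavin S fluorescence by blocking filaments or displacing dye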
Target sequence (P10636 whole entry, looked up): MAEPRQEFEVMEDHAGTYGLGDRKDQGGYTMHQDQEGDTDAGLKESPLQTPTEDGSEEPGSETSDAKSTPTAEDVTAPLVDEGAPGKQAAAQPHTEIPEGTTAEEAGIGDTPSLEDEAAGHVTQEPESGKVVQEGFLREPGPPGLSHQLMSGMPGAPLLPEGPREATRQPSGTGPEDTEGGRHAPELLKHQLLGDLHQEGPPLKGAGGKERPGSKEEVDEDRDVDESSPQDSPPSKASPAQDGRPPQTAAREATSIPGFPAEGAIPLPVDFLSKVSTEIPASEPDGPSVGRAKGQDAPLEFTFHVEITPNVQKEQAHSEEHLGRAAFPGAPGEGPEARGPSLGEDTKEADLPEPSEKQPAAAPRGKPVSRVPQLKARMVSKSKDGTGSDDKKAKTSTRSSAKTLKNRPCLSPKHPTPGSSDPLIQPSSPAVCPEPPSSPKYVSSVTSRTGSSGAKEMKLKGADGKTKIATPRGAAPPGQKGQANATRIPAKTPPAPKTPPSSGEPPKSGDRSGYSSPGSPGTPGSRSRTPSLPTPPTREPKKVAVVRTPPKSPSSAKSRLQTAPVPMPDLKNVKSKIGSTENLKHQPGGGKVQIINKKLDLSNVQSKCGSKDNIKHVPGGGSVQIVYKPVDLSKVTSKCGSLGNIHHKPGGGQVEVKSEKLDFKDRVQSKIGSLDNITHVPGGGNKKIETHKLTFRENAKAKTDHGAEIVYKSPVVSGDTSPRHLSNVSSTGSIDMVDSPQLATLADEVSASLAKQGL
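His-tagged recombinant human tau (exons 2, 3, 10; 1 uM final) fibrillized with 30 uM sodium octadecylsulfate, 15 h at 37 C, in pH 7.4 HEPES buffer with 10 uM thioflavine S and 5 mM DTT. Reduced ThS fluorescence (450/510 nm) marks activity.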
Numbers without * were called inactive; i = inactive; ? = inconclusive; . = not tested or not shown; ! = not confirmed by another sample; [ ] = dose if it differs, or a comment. Unless noted, the call rests on the fitted dose curve; in most records, active means well fitted curve in the direction sought with a large enough effect; inconclusive means small, poorly fitted or top-dose-only effect, or another doubt; inactive means no such curve, though single readings can be large; an effect the other way counts as inactive or inconclusive.

SMILES	ALOX15 inhib	DNA Pol III inh	Hsp90 Hop PPI	TsaE inh	Tau filament bind
CC[C@H]1CN2CC[C@@H]1C[C@@H]2[C@H](O)c1ccnc2ccccc12	.	-4%	-4%	i	12%
CC(=O)CCC(C)=O	2%	-14%	-3%	i	7%
CC(=O)[O-].CC(=O)[O-].CC(=O)[O-].[Cr+3]	0%	-5%	1%	i	13µM*
CCCCn1c(O)c(C=NCCCn2ccnc2)c(=O)[nH]c1=O	5%	-5%	-6%	i	4%
CCCN1CCc2cc(O)cc3c2[C@H]1Cc1ccc(O)c(O)c1-3	8%	-4%	-25%	i	25µM*
C[N+](C)(C)CC(=O)[O-]	-7%	.	.	.	.
NC(N)=Nc1ccc2[nH]c3c(c2c1)C[C@]1(O)[C@@H]2Cc4ccc(O)c5c4[C@]1(CCN2CC1CC1)[C@H]3O5	1.3µM*	-8%	-23%	i	58%
CO[C@@H]1CC=C2CCN3CCC4=C(CC(=O)OC4)[C@]23C1	6%	7%	-9%	i	-5%
C[C@]12Cc3cn4c(nc3C=C1CC[C@H]1[C@@H]2CC[C@@]2(C)[C@H]1CC[C@@]2(O)C#N)nc1ccccc14	15%	1%	-8%	i	11%
C#CCN1C(C)=C(C(=O)CCO)[C@@H](c2cccc(-n3oo3)c2)C(C(=O)OC)=C1C	-13%[25.6 µM]	-4%	-19%	i	40µM*
O=C(O)c1cc[c]([Hg][S]c2ncnc3nc[nH]c23)cc1	0.79µM*	-4%[11.4 µM]	-5%[11 µM]	i	-10%[11.4 µM]
C=CCN1C[C@H](C)N([C@@H](c2ccccc2)c2ccc(C(=O)N(CC)CC)cc2)C[C@H]1C	-15%[25.6 µM]	-2%	?	i	11%
C[C@H]1[C@@H](O)[C@@H](C)/C=C\C=CCC\C=C/C=C\C=C/C=C[C@@H](O[C@H]2O[C@@H](C)[C@@H](O)[C@@H](N)[C@@H]2O)C[C@@H]2O[C@@](O)(C[C@@H](O)[C@H]2C(=O)O)C[C@@H](O)[C@@H](O)CC[C@@H](O)C[C@@H](O)C[C@@H](O)CC(=O)O[C@H]1C	7.9µM*	-6%[25.6 µM]	-6%[26 µM]	i	14%[25.6 µM]
NC(=NCCC[C@@H](N)C(=O)O)N[N+](=O)[O-]	.	-7%	-5%	i	1%
C=CCc1c(C)[nH]c(=S)c(C#N)c1C	16µM*	-2%	-6%	i	-15%
c1ccc(CCCN2CCN(CCOC(c3ccccc3)c3ccccc3)CC2)cc1	25µM*	-2%	-6%	i	-6%
CC(=O)O.CC(=O)O.[Cd]	16µM*	.	.	.	.
CN(C)c1ccc(N=Nc2ccccc2)cc1	-2%	1%	13µM*	i	16µM*
CN1CCN(c2ccc(N)c(N3CCN(C)CC3)c2)CC1	-7%	-18%	5%	i	20µM*
CC(C)N[C@@H](C)Cc1ccc(I)cc1	3%	3%	-6%	i	-7%
O=C(O)[C@H]1[C@H](C(=O)O)[C@H]2CC[C@@H]1O2	7%	-2%	-6%	i	-6%
C=CCN1C[C@H](C)N([C@H](c2ccc(C(=O)N(CC)CC)cc2)c2cccc(O)c2)C[C@H]1C	-1%[25.6 µM]	-4%	-2%	i	40µM*
Cc1cccc(C2=NCC(=O)N(CC(=O)NCc3ccco3)c3sc4c(c32)CCCC4)c1	25µM*	-1%	-16%	i	48%
CSC([N-]/N=C/c1cccc(C)n1)=[S]=[Cu].CS[C@H]([S-])[N-]/N=C/c1cccc(C)n1	?	-4%[11.4 µM]	3.2µM*	i	?
CC1=CC(=O)NP(=O)(Oc2ccc3ccccc3c2)N1 (stereo not drawn)	13µM*	-2%	-2%	i	-4%
SMILES	ALOX15 inhib	DNA Pol III inh	Hsp90 Hop PPI	TsaE inh	Tau filament bind
Nc1c(C(=O)NCCN2CCOCC2)c2nc3ccccc3nc2n1Cc1ccco1	13µM*	-14%	-5%	i	i
CC(C)C[C@H]1C(=O)N2CCC[C@@H]2[C@]2(O)O[C@](NC(=O)[C@H]3C=C4c5cccc6[nH]cc(c56)C[C@H]4N(C)C3)(C(C)C)C(=O)N12	.	9%	?	i	i
CCCN1CCC[C@H](c2cccc(C#N)c2)C1	-2%	1%	-6%	i	5%
c1ccc2c(c1)[nH]c1cnccc12	-3%	.	.	.	.
C[C@@H]1Cc2cc3c(cc2C(c2ccc(N)cc2)=NN1)OCO3	?	-3%	-13%	i	40µM*
N[C@@H]1CCc2cc(O)c(O)cc2C1	4%	-6%	-4%	i	0%
C[C@@H]1[C@H]2C=C[C@@H]1[C@@H](c1c3ccc(=O)c(O)c-3oc3c(O)c(O)ccc13)[C@@H]2C(=O)O	?	0.13µM*	?	i	?
CN(C)c1ccc(P(=S)(N(C)C)N(C)C)cc1	-1%	5%	0%	i	2%
NC[C@H](O)c1cc(O)c(O)cc1F	-8%	11%	-20%	i	-1%
O=C1C[C@H]2OCCC=C3CN4CC[C@@]56c7ccccc7N1[C@@H]5[C@H]2[C@H]3C[C@@H]46	.	-6%	2%	i	-28%
C[C@H](N)c1cccc(Cl)c1Cl	6%	-4%	-9%	i	-11%
O=c1cc(-c2ccc(O)c(O)c2)oc2cc(O)cc(O)c12	2.5µM*	?	-7%	i	?
O=C(CCCN1CCC2(CC1)C(=O)N(CCc1ccc(N=C=S)cc1)CN2c1ccccc1)c1ccc(F)cc1	.	5%	?	i	374%
O=C(O)[C@@H](O)[C@@H](O)[C@@H]1[O][Sb][O][C@@H]1CO	-5%[11.4 µM]	-15%[11.4 µM]	-1%[11 µM]	i	3%[11.4 µM]
COc1cc2c(cc1OC)[C@@H]1C(=O)c3ccc(OC)c(CC=C(C)C)c3OC1CO2 (stereo partly drawn)	16µM*	.	.	.	.
O=c1cccc2n1C[C@H]1C[C@@H]2CN(CCO)C1	.	0%	6%	i	13%
C[C@H]1C(=O)O[C@H]2CCN3CC=C(COC(=O)[C@](C)(O)[C@@]1(C)O)[C@H]23	.	4%	-1%	i	0%
NCCCCN=C(N)N	?	0%	-4%	i	40µM*!
COc1ccc2c(c1)[C@]13CCCC[C@@H]1[C@H](C2)NCC3	15%	0%	-9%	i	-10%
Cc1c2ccncc2c(C)c2c1[nH]c1ccccc12	-9%	7.9µM*	8%[26 µM]	i	i
CN(C)c1ccc(N)cc1	?	-8%	?	i	13µM*
N[C@H](CCl)C(=O)O	-18%	-1%	-5%	i	5%

Assay outcomes from PubChem BioAssay.
